In PubChem BioAssay AID488965 (Broad Institute, 2010):
Where “and” joins values, the source holds several entries; their conditions need not be identical. Equal entries are not always repeated. The whole screen tested about 340,000 compounds, of which about 210 (0.062%) were called active. The list comes from a sample in which actives are over-represented; it also holds similar structures and randomly drawn compounds. Unmarked numbers belong to inactive results. Cut-off read from the data, not from the text of the source: active = inhibition above about 30% (passing the limit was not always enough); inconclusive = no clear call, values can overlap the other calls.

Test system: PvdQ acylase [Pseudomonas aeruginosa LESB58]
Assay: P. aeruginosa PvdQ acylase inhibitors, primary screen, biochemical, fluorescence, plate reader and imaging, single point (AID 488965);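 note: 0% = vehicle neutral wells and 100% = reference inhibitor wells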
Settings: purified PvdQ acylase, at 10 µM, active compounds read high

SMILES | inhibition
O=C(Nc1ccc(F)cc1)c1cccnc1N1CCOCC1 | -0.858%
CN1CCN(S(=O)(=O)c2ccc(Nc3ccc(F)cc3)nc2)CC1 | 4.04%
CC(=O)c1ccccc1NC(=O)C1CC(=O)N(c2ccc3c(c2)OCCO3)C1 (configuration not stated) | 3.1%
Cc1cc(NC(=O)c2ccccc2C)no1 | 11.3%
CCCCCCNS(=O)(=O)c1ccccc1Br | -11.4%
Cc1csc(NC(=O)Nc2ccccc2[N+](=O)[O-])n1 | -8.58%
CCOC(=O)N1CCN(Cc2nc3ccc([N+](=O)[O-])cc3c(=O)n2-c2cccc(OC)c2)CC1 | -6.54%
Cc1ccc(C(=O)COC(=O)c2cccc(N3C(=O)c4c(C)nc5ccccc5c4C3=O)c2)cc1C | -0.235% and -7.76%
O=C(NCc1cccc(CNC(=O)Nc2cccc(O)c2)c1)Nc1cccc(O)c1 | 8.11%
CC(C(=O)Nc1ccccc1-c1ccccc1)N1CCOCC1 (configuration not stated) | 4.97%
Cc1cc(C)cc(NC(=O)C(c2ccccc2)N2CCN(CC(=O)N3CCCC3)CC2)c1 (configuration not stated) | -12.8%
CCOc1ccc(/C=C(/NC(=O)c2ccccc2)C(=O)NCCC(=O)O)cc1 | 3.82%
CC(C)(COC(=O)Nc1ccccc1)COC(=O)Nc1ccccc1 | 3.19%
CN(C)c1ccc(/C=C/C(=O)c2ccc(O)cc2)cc1[N+](=O)[O-] | -3.3%
CC(OC(=O)CCc1nc(=O)c2ccccc2n1C)C(=O)NCc1ccc2c(c1)OCO2 (configuration not stated) | 11.9%
OCCn1c(-c2ccccc2)csc1=Nc1ccccc1 | -14.6%

SMILES | inhibition
COc1cc(OC)cc(-c2cc3ccc(F)cc3cn2)c1 | 8.09%
COc1ccccc1NS(=O)(=O)c1ccc(C)c(C(=O)NCC(c2ccco2)N(C)C)c1 (configuration not stated) | -1.08%
COc1ccccc1CN1CCCC(N2CCN(c3ccc(F)cc3)CC2)C1 (configuration not stated) | -5.39%
CC(C)=CCC/C(C)=C/C(=O)O | -3.82%
C/C(=N\NS(=O)(=O)c1cccc([N+](=O)[O-])c1)c1cc2ccccc2o1 | 12.7%
CCN(CC)c1ccc(NC(=O)c2ccc(Cl)nc2)cc1 | -15.1%
NC(=O)c1ncc(C(F)(F)F)cc1Oc1ccc(F)cc1 | -11.7%
Cc1ccc(CN2CC(C(=O)N3CCN(S(=O)(=O)c4ccccc4)CC3)CC2=O)cc1 (configuration not stated) | -11.4%
Cc1nnc(SCC(=O)N(C(C)C)C(C)C)nc1C | -17%
CCOC(=O)N1CCC(=NNC(N)=O)CC1 | 5.61%
CCOc1ccc(OCC)c(NC(=O)CCS(=O)(=O)c2ccc(C)cc2)c1 | -14.3%
Cc1ccc(NC(=O)c2nc[nH]c2C(=O)N2CCCCC2)c(C(=O)c2ccccc2)c1 | 6.08%
O=C(CCCN1C(=O)CSc2ncccc21)N1CCN(c2cccc(C(F)(F)F)c2)CC1 | -3.29%
CN(C)c1nnnn1-c1ccc(Cl)cc1 | -0.634%
O=C(COC(=O)/C=C/c1cccs1)NC1CCCCC1 | -1.95%
CCOc1cccc(OCCCOc2cccc3cccnc23)c1 | -17.7%
